Screening data as filed in PubChem.
Most compounds without a hit are left out; they make up all but 17% or so of the library.
HT1080NT lethal: qHTS for induction of synthetic lethality in tumor cells producing 2HG: qHTS for the HT-1080-NT fibrosarcoma cell line | HT-1080-NT fibrosarcoma viability, CellTiter-Glo ATP luminescence, 48 h | Potency, µM (doses to about 46.1 µM), usual class: cytotoxic | hit rate 1.6% among 360,000 | AID 686970, 2013;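 further: NT is the 2HG producing partner of a matched IDH1 knockdown line; nearly all actives have a fitted effect of over 55% in size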
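Toxicity toward the 2HG-producing NT line was scored as %Activity, normalised to DMSO and no-cell wells, from CellTiter-Glo luminescence after 48 hours' treatment.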
TDP1 cell noCPT: qHTS for Inhibitors of human tyrosyl-DNA phosphodiesterase 1 (TDP1): qHTS in cells in absence of CPT | hit rate 15% among 420,000 | Potency, µM (doses to about 46.2 µM), hits mostly inhibitors | AID 686978, 2013 | DT40 Tdp1-/- hTDP1 cells, no CPT, ATP luminescence, 48 h; further: nearly all actives have a fitted effect of over 55% in size
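Chicken DT40 Tdp1-/- cells stably complemented with human TDP1 were seeded at 400 cells/well with DMSO in place of 20 nM camptothecin. After compound pinning, cells grew at least 48 hr at 37 °C; viability read by CellTiter-Glo luminescence.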
HepG2 viability: qHTS for Inhibitors of TGF-b: Cytotox Counterscreen; HepG2 CAGA-GFP viability, ATP luminescence, 18 h; Potency, µM (top dose mostly 46.1 µM), usual class: cytotoxic; hit rate 0.76% among 410,000; AID 588856, 2011
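HepG2 CAGA-GFP cells (1000/well, DMEM with 1% FBS) received compound, then TGF-beta at 500 pg/mL final, and were incubated 18 hours at 37 degrees C. Viability was read by CellTiter-Glo luminescence. Media-only wells were set as complete cell-killing and DMSO as no toxicity.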
TGFb inhibitor: qHTS for Inhibitors of TGF-b. Potency, µM (titrated, usually from 46.1 µM), actives largely listed as inhibitors. HepG2 CAGA-GFP TGF-b/SMAD3 reporter, GFP fluorescence, 18 h; TGF-beta stimulated, 500 pg/mL final. hit rate 1.2% among 410,000. AID 588855, 2011; further: nearly all actives have a fitted effect of over 65% in size
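Inhibition of TGF-beta-driven CAGA-GFP reporter expression in HEPG2 cells is measured by cellular GFP fluorescence after 18 h stimulation with 500 pg/mL recombinant TGF-beta in 1% FBS medium at 37 degrees C.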
HT1080 IDH1KD tx: qHTS for induction of synthetic lethality in tumor cells producing 2HG: qHTS for the HT-1080-IDH1KD cell line. HT-1080 IDH1 knockdown viability, ATP luminescence, 48 h. Potency, µM (titrated, usually from 46.1 µM), most hits filed as cytotoxic. hit rate 2% among 360,000
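HT-1080-IDH1KD cells (IDH1 knocked down), 750/well in RPMI with 5% FBS, treated with compound 48 h at 37 degrees C. Viability by CellTiter-Glo luminescence, normalised to DMSO and no-cell wells; concentration-response curves classed.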
DT40 TDP1 CPT: qHTS for Inhibitors of human tyrosyl-DNA phosphodiesterase 1 (TDP1): qHTS in cells in presence of CPT. chicken DT40 Tdp1-/-;hTDP1 cells + 20 nM CPT, ATP luminescence, 48 h. Potency, µM (series often up to 46.2 µM), usual class: inhibitors. hit rate 12% among 420,000; further: nearly all actives have a fitted effect of over 55% in size
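Chicken DT40 Tdp1-/- cells complemented with human TDP1, 400 cells/well, exposed to compounds plus 20 nM camptothecin for at least 48 h at 37 C; viability read as ATP content by CellTiter-Glo luminescence.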
Hits are given with their value; – = inactive; ? = inconclusive; · = no result shown; [ ] = another dose, or the depositor's remark. The call rests on the fitted dose curve; in most records, active means well fitted curve in the direction sought with a large enough effect; inconclusive means small, poorly fitted or top-dose-only effect, or another doubt; inactive means no such curve, though single readings can be large; an effect the other way counts as inactive or inconclusive.

SMILES	HT1080NT lethal	TDP1 cell noCPT	HepG2 viability	TGFb inhibitor	HT1080 IDH1KD tx	DT40 TDP1 CPT
Cc1ccc(Cl)cc1NC(=O)COC(=O)c1ccccc1O	–	–	–	–	–	–
CCCCNC(=O)c1ccc(Cn2c(=S)[nH]c3c([nH]c4ccc(OC)cc43)c2=O)cc1	?	?	–	?	18µM	–
CN(C)CCCNc1c2c(nc3cc(-c4cccc(F)c4)nn13)CCC2	–	–	–	–	–	–
COc1ccc(-c2ccc(CN3C(C)C(=O)N(Cc4cn(CCC5OCCCO5)nn4)CCS3(=O)=O)cc2)cc1 (centres undefined)	–	18µM	–	–	–	16µM
O=C(NCCCN1CCCCC1)C1CCC(CNS(=O)(=O)c2cccc3nsnc23)CC1 (centres undefined)	–	–	–	–	–	–
Nc1ccccc1Sc1nc2ccccc2[nH]1	–	15µM	–	–	–	13µM
O=C(NC1CCN(Cc2ccccc2)CC1)c1ccccc1	–	–	–	–	–	–
C1CCCCCC(NCCN2CCNCC2)CCCCC1	21µM	2.6µM	–	?	18µM	3.7µM
CCC1CN(CC(=O)NC(C)c2c(C)nn(C)c2C)Cc2cc(OC)ccc2O1 (centres undefined)	·	–	·	·	·	–[9.04 µM]
COc1cc(OC)cc(C(=O)N[C@H](C(=O)OCC(N)=O)C(C)C)c1	–	–	–	–	–	–
COc1ccc(-c2cn3c(C)c(C(=O)Nc4cccc(NC(C)=O)c4)sc3n2)cc1	–	–	–	–	–	?
CC(=O)c1ccc(N2CCN(C(=O)c3nn(Cc4ccccc4)c(=O)c4ccccc34)CC2)cc1	–	18.4µM	–	–	–	?
CC(=O)N1CCN(C(=S)Nc2cc(S(=O)(=O)N3CCOCC3)ccc2Cl)CC1	–	–	–	–	–	–
COc1ccc(/C=N/Nc2nnc(C)n2N)cc1OC(C)=O	23µM	18µM	13µM	10µM	16µM	8.2µM
Cc1ccc(CSc2nnc(-c3ccc(NC(=O)CCc4ccccc4)cc3)n2C)cc1	·	?	–	–	·	?
CCOC(=O)C1(Cc2cccc(OC)c2)CCCN(C(=O)CCc2cccnc2)C1 (centres undefined)	–	–	–	–	–	–
COc1ccc(NC(=O)CN2C(=O)COc3ccc(S(=O)(=O)N4CCCCC4)cc32)cc1OC	–	?	–	–	–	?
Cc1ccc2c(c1)C1CN(C)CCC1N2S(=O)(=O)c1ccccc1F (centres undefined)	–	–	–	–	–	–
CCCCc1ccc(NC(=S)N2CCN(C)CC2)cc1	–	?	–	–	–	–
CCOc1ccc2nc3cc(N=Nc4ccc(N)nc4N)ccc3c(N)c2c1	–	2.59µM	14.1µM	?	–	5.8µM
CCOc1ccccc1NC(=O)c1cc2c(=O)n(Cc3cccnc3)ccc2nc1C	·	–	–	–	·	–
COCCN(Cc1cc2cc(C)ccc2nc1Cl)C(=O)Nc1ccccc1OC	–	16µM	–	–	–	16µM
O=[N+]([O-])c1ccc(N/N=C\c2cccn2-c2ccccc2)nc1	?	?	–	?	?	11.6µM
CCOc1ccccc1CNC(=O)CCc1cn(CC)c2ccccc12	–	?	–	–	–	?
O=C1N[C@@H](Cc2ccccc2)C(=O)N2[C@@H]3N(S(=O)(=O)c4ccccc4)c4ccccc4[C@]3(Br)C[C@@H]12	?	?	–	–	–	?
SMILES	HT1080NT lethal	TDP1 cell noCPT	HepG2 viability	TGFb inhibitor	HT1080 IDH1KD tx	DT40 TDP1 CPT
COc1ccc(C(=O)Oc2ccc3oc(=O)sc3c2)cc1	–	?	–	–	–	13µM
O=C(NCc1cccnc1)/C(=C/c1ccc([N+](=O)[O-])cc1)NC(=O)c1ccccc1	–	–	–	–	–	–
O=C(Nc1ccc(C(=O)O)cc1)Nc1ccc(F)cc1F	–	–	–	–	–	–
Cc1nn2c(-c3ccccc3)nnc2c2ccccc12	–	–	–	?	–	–
Cc1cccc(C(=O)N2CCC(c3nc(-c4ccc(S(=O)(=O)N5CCOCC5)cc4)no3)CC2)c1	–	21µM	–	–	–	16µM
OC(c1nc2ccccc2[nH]1)C(O)c1nc2ccccc2[nH]1 (centres undefined)	–	–	–	–	–	–
COc1ccc(Br)cc1C1NC(c2ccc3c(c2)OCO3)=CC(c2cc(Cl)ccc2O)N1 (centres undefined)	·	·	11µM	?	·	·
Cc1cc2c(cc1S(=O)(=O)Nc1ccc(F)cc1)n(C)c(=O)c(=O)n2C	–	–	–	–	–	–
O=C(CC1CC2CCC1C2)NC1CCCCCCC1 (centres undefined)	–	–	–	–	–	–
Cc1ccc(O)c(C2=Nc3ccccc3N=C(c3ccco3)C2)c1	?	13µM	–	–	?	?
CN(CC(=O)Nc1ccc(F)cc1)C(=O)CN1C(=O)NC2(CCCC2)C1=O	–	?	–	–	–	–
CCOc1ccc(C2c3c(-c4ccc(C)cc4)n[nH]c3C(=O)N2c2ccc(Cl)cc2)cc1 (centres undefined)	·	?	13µM	4.5µM	·	?
COc1ccc(C2=Nc3ccccc3N(C(=O)c3ccc4ncccc4c3)C2C(=O)NC2CCCC2)cc1 (centres undefined)	?	9.2µM	·	·	?	8.2µM
Cc1ccc(Cn2c(CNS(=O)(=O)c3ccc(Cl)s3)nc3cccnc32)cc1	·	?	–	–	·	?
FC(F)(F)c1ccc(-c2noc(CN3CCCN(C4CCCCC4)CC3)n2)cc1	–	20.6µM	–	?	–	20.6µM
CC1CCN(S(=O)(=O)c2ccc3nc(Nc4cccc(C(F)(F)F)c4)ccc3c2)CC1	·	?	–	?	·	18.4µM
O=C(Nc1nc(-c2ccccn2)cs1)c1ccc(Cl)s1	?	0.92µM	–	?	4.1µM	1µM
Cc1ccc2nc(CSc3nnc4ccccn34)cc(=O)n2c1	–	–	–	–	–	–
Cc1ccccc1NC(=O)/C(=C/c1ccco1)c1ccccc1	–	11.6µM	–	?	–	23.1µM
COc1ccccc1-n1c(SCC(=O)Nc2cc(C)on2)nc2c([nH]c3ccccc32)c1=O	–	?	–	–	–	?
O=C(NCCc1ccccc1)c1ccc(Cn2c(SCc3ccccc3F)nc3cccnc32)cc1	·	18µM	–	–	·	16µM
